Assay results reported in PubChem BioAssay (EPA / NIEHS).
Inconclusive results are not listed. Calls of active or inactive are those of the source. How the source made its calls: active means hit-call score of the fitted dose curve at least 0.9, where 1 is the maximum; inconclusive means response in the unintended direction; inactive means score below 0.9.

Assay: Tanguay_ZF_120hpf_PE_legacy: (Legacy) Oregon State University Tanguay Lab 120 Hour Post-fertilization zebrafish Assay for Pericardial Edema (AID 2283640);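 on AC50: potency for increased incidence of pericardial edema versus DMSO baseline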
Protocol: Tanguay_ZF_120hpf_legacy is a whole embryo, multiplexed endpoint assay using zebrafish larvae exposed for 120 hours post fertilization on a 96-well plate.Tanguay_ZF_120hpf_PE_legacy is one of one assay component(s) measured or calculated from the Tanguay_ZF_120hpf_legacy assay. It is designed to make measurements of zebrafish development as detected with brightfield microscopy of developing zebrafish embryos.Data from the assay component Tanguay_ZF_120hpf_PE_legacy was analyzed into 1 assay endpoints. This assay endpoint, Tanguay_ZF_120hpf_PE_legacy, was analyzed in the positive analysis fitting direction relative to DMSO as the negative control and baseline of activity. Using a type of morphology reporter, gain-of-signal activity can be used to understand changes in developmentals as they relate to the whole embryo. To generalize the intended target to other relatable targets, this assay endpoint is annotated to the zebrafish development intended target family, where the subfamily is embryonic morphogenesis.
Zebrafish husbandry: Tropical 5D wild-type adult zebrafish were housed in at an approximate density of 1000 per 100 gallon tank at the Sinnhuber Aquatic Research Laboratory, Oregon State University, Corvallis, OR. Each tank was kept at standard laboratory conditions of 28C on a 14-h light/10-h dark photoperiod in fish water consisting of reverse osmosis water supplemented with a commercially available salt (Instant Ocean). Spawning funnels were placed into the tanks the night prior, and embryos were collected and staged. […] Ten microliters of each row of dilution plate 2 was added to 2 exposure plates. The final DMSO concentration used was 0.64% (vol/vol). Thirty-two embryos were also exposed to 5uM trimethyltin chloride (positive control). Plates were sealed to prevent evaporation and foil covered to reduce light exposure and kept in a 28C incubator. Embryos were statically exposed until 120 hpf. At 24 hpf, embryos were assessed for photomotor response using a custom photomotor response analysis tool (PRAT) and for developmental toxicity endpoints (MO24: mortality at 24 hpf, DP: developmental progression, SM: spontaneous movement, and NC: notochord distortion). At 120 hpf, locomotor activity was measured using Viewpoint Zebralab and assessed for 18 endpoints. Zebrafish acquisition and analysis program (ZAAP), a custom program designed to inventory, acquire, and manage zebrafish data, was used to collect developmental endpoints as either present or absent (i.e., binary responses were recorded). If mortality occurred for an embryo (at either 24 or 120 hpf), the non-mortality endpoints were not measured.
In the case of `CCCCCCCCCCCCCCC`, the outcome is reported as “inactive”.
With `CCCCC(CC)C(=O)O` (stereo unspecified) the outcome was “inactive”.
In the case of `CCCCc1oc2ccccc2c1C(=O)c1cc(I)c(OCCN(CC)CC)c(I)c1`, the outcome is reported as “inactive”.
In the case of `CS(=O)(=O)c1ccc([C@@H](CC2CCCC2)C(=O)Nc2cnccn2)cc1Cl`, the outcome is reported as “inactive”.
In the case of `OCC(CO)(CBr)CBr`, the outcome is reported as “inactive”.
In the case of `N=C(N)c1ccc(OCCCCCOc2ccc(C(=N)N)cc2)cc1`, the outcome is reported as “inactive”.
With `CN(Cc1cnc2nc(N)nc(N)c2n1)c1ccc(C(=O)N[C@@H](CCC(=O)O)C(=O)O)cc1` the outcome was “inactive”.
With `O=C(c1ccccc1)c1ccccc1` the outcome was “inactive”.
In the case of `Cc1[nH]nc2c1N=C(c1ccccc1Cl)c1cc([N+](=O)[O-])ccc1N2`, the outcome is reported as “inactive”.
In the case of `CCC(C)c1ccccc1O` (stereo unspecified), the outcome is reported as “inactive”.
With `CCCCCCCCCCCCOS(=O)(=O)O` the outcome was “inactive”.
For `CCCCC=O`, the AC50 was 42.9 µM (active).
With `O=C1NS(=O)(=O)c2ccccc21` the outcome was “inactive”.
With `CC(=O)Nc1ccc(O)cc1` the outcome was “inactive”.
In the case of `CN(C)CCOC(c1ccccc1)c1ccccc1`, the AC50 is reported as 26.7 µM (active).
With `O=C(CCCN1CCC(O)(c2ccc(Cl)cc2)CC1)c1ccc(F)cc1` the AC50 was 3.98 µM (active).
